# About 79,000 compounds went through this panel and 15% of them were active in at least one assay; those are over-represented in the sample as a whole. Calls of active or inactive are those of the source. No stated cut-off is given here; in the data, active means growth inhibition above about 70%; inactive means the rest.
# Test: NCI Yeast Anticancer Drug Screen. Data for the rad14 strain (AID 159);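 further: 0% = growth of vehicle-treated control cultures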
# Conditions: S. cerevisiae rad14 strain growth inhibition; at 100.0 µM; hits give high values
# Summary of the method: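 DNA repair-defective yeast, compound-exposed; % growth inhibition derived by comparison with vehicle-treated controls.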
row,SMILES,growth inhibition
1,CCOP(=O)(OCC)C(Cc1ccccc1)N=C(c1ccccc1)c1ccccc1 (centres undefined),98% (active)
2,CCc1ncnc2cc(OCC3CO3)c(OC)cc12 (centres undefined),94% (active)
3,CCOC(=O)[C@H]1Nc2ccccc2C2c3ccccc3CC21 (some centres undefined),50% (inactive)
4,O=CNc1ccc2c(c1)C(=O)c1ccccc1-2,96% (active)
5,CCOc1ccc2c(c1)c(CC(=O)O)cn2C,75% (active)
6,OC1CSCCCSCCSCCCSC1,-47% (inactive)
7,N#Cc1c(N)[nH]c2ccc(Sc3ccccc3)cc12,97% (active)
8,Cc1ccc(-c2ccc(Nc3c4ccccc4nc4ccccc34)cc2)cn1,59% (inactive)
9,c1ccc2c(c1)NC(NC1Nc3ccccc3N1)N2,26% (inactive)
10,OC(COc1cccc2ccccc12)CN1CCOCC1 (centres undefined),52% (inactive)
11,CCC/C(Cl)=N\OC(=O)Nc1ccc(Br)cc1,99% (active)
12,COc1ccc(/C=C2\SC(=S)N(/C=C/c3nc4ccccc4[nH]c3=O)C2=O)cc1OC,90% (active)
13,O=C(NNc1ccnc2cc(Cl)ccc12)/C(=C\c1ccccc1Cl)NC(=O)c1ccccc1,0% (inactive)
14,CSC1=NNC(SC)=NN1,98% (active)
15,Cc1c(C2=C(Br)C(=O)N(C)C2=O)c(=O)n(C)c(=O)n1C,91% (active)
16,NCCNc1ccc(NCCN)c2c1C(=O)c1c(O)ccc(O)c1C2=O,68% (inactive)
17,Cn1c(=O)c(-c2ccccc2)c(N=[N+]=[N-])c2ccccc21,89% (active)
18,CCCCCCCCCCCCCCCCCCOCC(O)COP(=O)(O)OCC1OC(n2cc(F)c(=O)[nH]c2=O)CC1O (centres undefined),95% (active)
19,CCS(=O)(=O)c1ccc(/C=C/C=N/NC(=S)NCC(C)C)cc1,3% (inactive)
20,CCC(=O)Oc1c(Cl)cc(Cl)c2ccccc12,39% (inactive)

row,SMILES,growth inhibition
1,COc1cc2c3c(cccc3c1)C(=O)N(CCN(C)C)C2=O,-14% (inactive)
2,CN(C)c1ccc(C(C#N)=C(C#N)C#N)cc1,33% (inactive)
3,O=C(CCCN1CCC2(CC1)CC(=O)N(N1CCCCCC1)C2=O)c1ccc(F)cc1,87% (active)
4,O=C1C2C(C(=O)N1c1ccc(OCc3ccccc3)cc1)C1c3ccccc3C2C2CCCCN21 (centres undefined),97% (active)
5,CCN(CC)CCC(=O)c1ccc(Oc2ccc(F)cc2)cc1,81% (active)
6,O=Nc1c(NO)ccc2nn(-c3ccccc3)nc12,98% (active)
7,CC(=O)SCCC[Si](C)(C)CCCSC(C)=O,39% (inactive)
8,O=C(O)C1CCCCC1c1c2ccc(=O)c(O)c-2oc2c(O)c(O)ccc12 (centres undefined),84% (active)
9,Cc1ccc(NN(NC(=O)OC(C)C)C(=O)OC(C)C)cc1,8% (inactive)
10,O=C1c2ccccc2C(=O)c2cc(CBr)ccc21,89% (active)
11,Cc1c(C(Cc2ccccc2N(C)C(=O)/C=C\C(=O)O)c2c[nH]c3ccccc23)c2ccccc2n1C (centres undefined),33% (inactive)
12,CC(C)/C(Cl)=N\OC(=O)Nc1ccc(F)cc1,69% (inactive)
13,O=C1OC(=O)C2CCCC3CCCC1C32 (centres undefined),94% (active)
14,CCOC(=O)C(NC(=O)c1ccccc1)(N1CCN(c2cc3c(cc2F)c(=O)c(C(=O)O)cn3C2CC2)CC1)C(F)(F)F (centres undefined),2% (inactive)
15,COc1ccc(NC(=S)N/N=C(\c2ccccc2)c2ccccn2)cc1,95% (active)
16,C=CCC1=C(C)C(OC(=O)/C=C/c2ccccc2)CC1=O (centres undefined),18% (inactive)
17,NNc1c(F)c(F)cc(F)c1F,-4% (inactive)
18,COP(=O)(OC)/C(=C\C1=CN(C(c2ccccc2)(c2ccccc2)c2ccccc2)CN1)NC=O,96% (active)
19,COC(=O)c1cc(-c2ccc(C)cc2)[nH]c(=O)c1C#N,-11% (inactive)
